# Active and inactive are the calls of the source.
# Key:
# [1] = target: Albumin (Bos taurus) (UniProt P02769); assay: compounds binding labelled BSA control protein – biochemical, small-molecule microarray, Alexa647 label, 635/667 nm fluorescence, artefact control for SMM control protein annotation, profiling panel (AID 1118); conditions: BSA-A647 binding, fluorescence 635 nm, higher = more signal;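 note: score merges 667 nm emission intensity and signal-to-noise per printed compound spot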
# [2] = probe aXIP binding to arrayed compounds – biochemical, NeuroSMM set, 635/667 nm fluorescence, primary screen (AID 1119); conditions: small-molecule microarray, higher = more signal, called active from +8 up or from −8 down;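 note: probe is the protein aXip251-270 applied at 1 µg/mL to compound-printed slides; binding of probe to printed compounds measured as 667 nm fluorescence plus signal to noise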
# [3] = probe aNOTCH3 binding on compound microarray – biochemical, small-molecule microarray, 635/667 nm fluorescence, primary screen (AID 1120); conditions: higher = more signal;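 note: probe is a biotin-tagged antibody raised against NOTCH3 rather than NOTCH3 protein; score merges spot fluorescence near 667 nm with spot signal to noise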
# [4] = probe aNOTCH2 binding on compound microarray – biochemical, small-molecule microarray, 635/667 nm fluorescence, primary screen (AID 1121); conditions: higher = more signal;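 note: score merges feature fluorescence read at 667 nm with its signal to noise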
# [5] = target: Carbonic anhydrase 2 (Homo sapiens) (UniProt P00918); assay: compounds binding carbonic anhydrase 2 – biochemical, small-molecule microarray, Alexa647-labelled CAII, profiling panel (AID 1122); conditions: CAII-A647 binding fluorescence, higher = more signal
# [6] = COS7 lysate on small-molecule microarray, probe aHis, 635 nm (AID 1123); conditions: COS7 cell lysate, fluorescence, higher = more signal;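 note: z-score combines 667nm fluorescence intensity with signal-to-noise per printed compound spot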
# [7] = probe aLAP1 signal on lysate-treated microarray – cell lysate, small-molecule microarray, COS7 lysate, primary screen (AID 1124); conditions: probe aLAP1, fluorescence, higher = more signal;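 note: lysate comes from COS7 cells expressing LAP1 and is applied at 0.3 µg/mL; score merges spot fluorescence near 667 nm with signal-to-noise over triplicate slides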
# [8] = tested on: Sam68 (KHDRBS1); assay: compounds binding KHDRBS1 protein – biochemical, small-molecule microarray, 635 nm fluorescence, primary screen (AID 1125); conditions: higher = more signal;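 note: score merges 667 nm channel intensity with signal to noise over triplicate slides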
# [9] = tested on: Chordin-like protein 2 (CHRDL2); assay: compounds binding chordin-like 2 – biochemical, small-molecule microarray, 635 nm fluorescence, primary screen (AID 1126); conditions: fluorescence 635 nm, higher = more signal;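 note: printed compound slides probed with Chrdl2 protein at 4 µg/mL for 1 h at 4 C; score merges 667 nm emission intensity with signal to noise over three replicate slides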
# [10] = target: Concanavalin-A (Canavalia ensiformis) (UniProt P02866); assay: compounds binding concanavalin A lectin – biochemical, small-molecule microarray, Alexa647 label, 635 nm, artefact control for SMM control protein annotation, primary screen (AID 1127); conditions: ConA-A647 binding fluorescence, higher = more signal;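 note: z combines 667 nm emission intensity with signal-to-noise across three replicate slides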
# [11] = compounds binding Alexa647 anti-His antibody – biochemical, small-molecule microarray, 635 nm fluorescence, artefact control for SMM control protein annotation, primary screen (AID 1128); conditions: higher = more signal;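 note: score merges feature fluorescence with signal-to-noise for each printed compound spot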
# [12] = tested on: Human papillomavirus type 1a E7 protein (residues 1-88); assay: HPV1a E7 small-molecule binders, primary screen, biochemical, small-molecule microarray, residues 1-88, 635 nm (AID 1129); conditions: small-molecule microarray binding, fluorescence 635 nm; higher = more signal
# [13] = target: Focal adhesion kinase 1 (Homo sapiens) (UniProt Q05397); assay: PTK2 protein binding on printed compound slides – biochemical, small-molecule microarray, 635/667 nm fluorescence, BSA, DTT, primary screen (AID 1130); conditions: 635 nm fluorescence, higher = more signal;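 note: composite of spot emission at 667 nm and signal to noise over triplicate slides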
# [14] = tested on: Fibrinogen (Alexa647-labelled); assay: Alexa647-fibrinogen binding to printed small molecules – biochemical, small-molecule microarray, 635/667 nm fluorescence, artefact control for SMM control-protein annotation, profiling panel (AID 1131); conditions: fibrinogen-A647 binding fluorescence, higher = more signal;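 note: z-score merges 667 nm fluorescence with per-spot signal-to-noise over triplicate slides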
# [15] = target: Follistatin (Homo sapiens) (UniProt P19883); assay: FST protein binding to printed compounds – biochemical, small-molecule microarray, 635/667 nm fluorescence, primary screen (AID 1132); conditions: 635 nm fluorescence, higher = more signal
# [16] = target: Fibroblast growth factor 2 (Homo sapiens) (UniProt P09038); assay: basic fibroblast growth factor binding to printed compounds – biochemical, small-molecule microarray, 635/667 nm fluorescence, primary screen (AID 1133); conditions: FGF2, fluorescence 635/667, higher = more signal
# [17] = JC-1 mitochondrial potential readout, lung cancer cells – cell-based, A549, JC-1 fluorescence, basal, 24 h, 100 nL, profiling panel (AID 1138); conditions: higher = more signal;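 note: A549 lung adenocarcinoma cells under basal conditions with no added stimulus; test concentration not given here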
# [18] = tested on: Lefty1; assay: Lefty1 protein binding to printed compounds – biochemical, small-molecule microarray, 635/667 nm fluorescence, primary screen (AID 1139); conditions: fluorescence 635/667, higher = more signal
# [19] = tested on: wheat germ agglutinin (Triticum aestivum), Alexa647-labelled; assay: Alexa647-WGA lectin binding to printed small molecules – biochemical, small-molecule microarray, 635/667 nm fluorescence, artefact control for SMM control-protein annotation, profiling panel (AID 1140); conditions: WGA-A647 binding, 635 nm fluorescence, higher = more signal;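 note: score merges 667 nm feature emission with signal to noise over triplicate slides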
# [20] = target: Luciferin 4-monooxygenase (Photinus pyralis) (UniProt P08659); assay: inhibition of purified Photinus pyralis luciferase – biochemical, luminescence, purified enzyme, 2006 set, primary screen (AID 1141); conditions: purified firefly luciferase, SteadyGlo luminescence, 30 min; higher = more signal, called active from +8 up or from −8 down;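 note: cell-free assay with purified firefly luciferase at 100 ng per well in PBS; test concentration not given here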
# Chain of Luciferin 4-monooxygenase (Photinus pyralis) (P08659 whole entry, looked up): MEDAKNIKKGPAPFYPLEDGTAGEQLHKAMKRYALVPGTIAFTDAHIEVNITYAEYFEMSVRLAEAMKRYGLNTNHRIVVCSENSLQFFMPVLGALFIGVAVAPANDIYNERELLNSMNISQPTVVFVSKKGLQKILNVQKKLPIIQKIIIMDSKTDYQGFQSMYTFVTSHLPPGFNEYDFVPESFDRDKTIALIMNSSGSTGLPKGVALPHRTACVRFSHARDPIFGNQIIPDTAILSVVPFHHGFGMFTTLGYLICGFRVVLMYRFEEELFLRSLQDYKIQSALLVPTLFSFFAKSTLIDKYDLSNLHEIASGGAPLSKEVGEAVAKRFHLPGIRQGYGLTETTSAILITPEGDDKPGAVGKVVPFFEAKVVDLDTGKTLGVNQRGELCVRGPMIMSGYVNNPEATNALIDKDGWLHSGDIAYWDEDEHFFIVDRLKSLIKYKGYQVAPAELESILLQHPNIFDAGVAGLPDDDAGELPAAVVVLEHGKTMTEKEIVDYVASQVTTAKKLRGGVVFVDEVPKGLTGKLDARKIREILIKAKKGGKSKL
# Chain of Focal adhesion kinase 1 (Homo sapiens) (Q05397 whole entry, looked up): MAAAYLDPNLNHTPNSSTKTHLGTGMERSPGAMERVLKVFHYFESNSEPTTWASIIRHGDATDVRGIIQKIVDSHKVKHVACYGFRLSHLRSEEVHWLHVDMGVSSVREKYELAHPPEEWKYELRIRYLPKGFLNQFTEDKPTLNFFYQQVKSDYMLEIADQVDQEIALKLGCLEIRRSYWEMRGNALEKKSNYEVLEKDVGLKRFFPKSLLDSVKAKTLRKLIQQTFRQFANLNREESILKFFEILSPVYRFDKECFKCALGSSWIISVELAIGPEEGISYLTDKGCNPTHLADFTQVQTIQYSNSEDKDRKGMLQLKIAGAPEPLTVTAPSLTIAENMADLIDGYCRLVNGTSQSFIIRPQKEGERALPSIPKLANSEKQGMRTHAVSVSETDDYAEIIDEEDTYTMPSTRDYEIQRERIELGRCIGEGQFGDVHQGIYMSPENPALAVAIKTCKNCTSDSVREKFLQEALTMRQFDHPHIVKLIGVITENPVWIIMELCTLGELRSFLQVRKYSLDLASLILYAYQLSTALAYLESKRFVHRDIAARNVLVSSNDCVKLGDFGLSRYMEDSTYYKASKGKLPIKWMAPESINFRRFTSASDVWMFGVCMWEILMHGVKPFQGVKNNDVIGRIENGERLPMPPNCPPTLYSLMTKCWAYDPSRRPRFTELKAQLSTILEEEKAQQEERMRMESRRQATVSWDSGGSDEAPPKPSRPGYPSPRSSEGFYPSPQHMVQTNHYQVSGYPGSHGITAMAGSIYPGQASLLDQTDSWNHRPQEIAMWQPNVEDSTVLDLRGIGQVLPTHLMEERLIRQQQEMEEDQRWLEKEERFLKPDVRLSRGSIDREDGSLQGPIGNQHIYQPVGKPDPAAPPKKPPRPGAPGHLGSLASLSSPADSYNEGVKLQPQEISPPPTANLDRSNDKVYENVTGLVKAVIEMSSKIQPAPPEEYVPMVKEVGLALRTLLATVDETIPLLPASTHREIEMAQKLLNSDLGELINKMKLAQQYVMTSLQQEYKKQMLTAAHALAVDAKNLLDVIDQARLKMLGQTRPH
# Chain of Fibroblast growth factor 2 (Homo sapiens) (P09038 whole entry, looked up): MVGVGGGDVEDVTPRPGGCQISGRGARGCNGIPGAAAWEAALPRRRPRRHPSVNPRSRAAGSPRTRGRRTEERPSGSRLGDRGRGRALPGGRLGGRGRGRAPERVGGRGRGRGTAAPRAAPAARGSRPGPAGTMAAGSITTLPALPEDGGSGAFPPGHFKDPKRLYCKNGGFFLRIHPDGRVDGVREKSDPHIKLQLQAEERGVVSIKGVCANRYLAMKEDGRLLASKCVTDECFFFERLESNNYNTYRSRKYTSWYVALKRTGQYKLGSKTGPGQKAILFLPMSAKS
# Chain of Albumin (Bos taurus) (P02769 whole entry, looked up): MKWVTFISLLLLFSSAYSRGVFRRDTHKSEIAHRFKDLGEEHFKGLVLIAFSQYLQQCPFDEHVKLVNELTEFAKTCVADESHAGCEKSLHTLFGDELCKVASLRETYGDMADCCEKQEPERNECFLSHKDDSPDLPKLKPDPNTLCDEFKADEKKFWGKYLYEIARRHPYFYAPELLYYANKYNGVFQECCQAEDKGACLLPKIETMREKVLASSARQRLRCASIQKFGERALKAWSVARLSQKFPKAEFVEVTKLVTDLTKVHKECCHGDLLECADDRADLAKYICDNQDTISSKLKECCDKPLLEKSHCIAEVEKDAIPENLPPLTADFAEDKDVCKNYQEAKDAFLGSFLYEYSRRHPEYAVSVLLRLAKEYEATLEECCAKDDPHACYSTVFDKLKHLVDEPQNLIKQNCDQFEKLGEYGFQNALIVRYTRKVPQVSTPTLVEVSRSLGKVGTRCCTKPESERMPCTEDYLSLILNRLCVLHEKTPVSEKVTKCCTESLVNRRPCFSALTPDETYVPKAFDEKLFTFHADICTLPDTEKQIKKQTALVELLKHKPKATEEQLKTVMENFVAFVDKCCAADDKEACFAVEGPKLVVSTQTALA
# Chain of Follistatin (Homo sapiens) (P19883 whole entry, looked up): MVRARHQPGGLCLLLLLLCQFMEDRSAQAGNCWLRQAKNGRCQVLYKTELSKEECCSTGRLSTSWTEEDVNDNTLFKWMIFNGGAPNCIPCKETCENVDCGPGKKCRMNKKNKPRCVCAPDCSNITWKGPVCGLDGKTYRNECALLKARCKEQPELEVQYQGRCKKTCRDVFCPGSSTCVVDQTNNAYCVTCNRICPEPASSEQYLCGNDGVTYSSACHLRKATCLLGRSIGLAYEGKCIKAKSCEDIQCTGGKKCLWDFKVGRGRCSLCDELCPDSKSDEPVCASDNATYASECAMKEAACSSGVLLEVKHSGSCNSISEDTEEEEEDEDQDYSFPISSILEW
# Chain of Concanavalin-A (Canavalia ensiformis) (P02866 whole entry, looked up): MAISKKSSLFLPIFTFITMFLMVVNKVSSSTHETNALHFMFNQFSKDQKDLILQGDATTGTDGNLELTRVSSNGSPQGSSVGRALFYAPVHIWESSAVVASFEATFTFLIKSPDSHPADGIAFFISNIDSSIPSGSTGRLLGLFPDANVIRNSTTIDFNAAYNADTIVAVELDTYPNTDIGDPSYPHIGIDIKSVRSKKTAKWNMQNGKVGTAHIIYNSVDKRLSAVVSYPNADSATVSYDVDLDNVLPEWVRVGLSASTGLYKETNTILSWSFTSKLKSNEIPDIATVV
SMILES,composite z-score [1],composite Z-score [2],composite z-score [3],composite z-score [4],composite z-score [5],composite z-score [6],composite z-score [7],composite z-score [8],composite z-score [9],composite z-score [10],composite z-score [11],composite z-score [12],composite z-score [13],composite z-score [14],composite z-score [15],composite z-score [16],z-score [17],composite z-score [18],composite z-score [19],z-score [20]
CC(c1ccccc1)C(O)C1C=CC2C(=O)N(Cc3ccccc3)C(=O)C2N1n1cnnc1 (stereo not given),0.405,0.171 (inactive),0.178,-0.046,0.415,1.06,-0.0771,0.669,-0.226,0.851,0.509,0.914,0.146,0.654,0.374,0.408,-1.27,-0.133,0.532,1.52 (inactive)
CN(C)CCCC[C@@H]1NC(=O)[C@H]2C[C@@H](C(=O)NCCCCCNC(=O)CS)[C@@H](c3ccc(O)cc3)N2C1=O,0.74,0.157 (inactive),-0.374,-0.127,-0.204,0.268,-0.733,-1.38,-0.688,0.734,0.504,-0.54,-0.0308,-0.293,0.756,0.421,0.64,-0.78,-0.128,-1.25 (inactive)
C=CCC(OC(C)=O)[C@@H]1[C@@H](N(Cc2ccc(-c3ccccc3)cc2)C(=O)c2ccc(C)cc2)c2cc(OCCCO)ccc2N1C(=O)c1ccc2ccccc2n1 (stereo not given in full),-0.361,-0.181 (inactive),0.246,-0.0134,0.0144,0.249,-0.446,-0.44,0.0539,-1.78,-0.512,-0.0119,-0.0203,-0.459,0.0869,-0.006,3.18,-0.135,-0.0101,-1.9 (inactive)
CCCCC(=C=CC[C@H](O)c1ccccc1OCCO)C[C@H](O)c1cc(Cl)cc(Cl)c1O,0.233,0.45 (inactive),-0.0448,-0.175,0.649,0.499,0.569,0.811,-0.473,0.907,1.02,0.955,0.305,0.517,0.698,0.28,-0.343,0.249,0.0162,-1.27 (inactive)
COc1cc(CO)cc(I)c1O[C@H]1C=C(C(=O)NCCO)C[C@@H](N(CCc2cccc(F)c2)C(=O)CCC2CCCC2)[C@@H]1O,-0.526,0.687 (inactive),0.13,-0.0596,0.117,1.29,1.88,1.3,1.32,0.444,2.62,1.19,0.218,0.819,1.46,1.76,-0.172,1.49,0.524,1.38 (inactive)
C=C[C@H](C)[C@H](O)c1ccc(OCCO)cc1,-0.529,-0.254 (inactive),-0.502,-0.185,0.264,-1.09,-0.177,-1.74,-2.23,-0.802,-0.151,-1.55,0.151,-2.74,-0.74,-1.2,0.145,-0.91,-0.89,-24.9 (active)

# Source: PubChem BioAssay
